From PubChem
The full list was thinned out, with hits kept by preference.
UbGFP stabilizer – inhibits proteasome, raising ubiquitin-GFP reporter fluorescence | Ubiquitin-GFP reporter cells, proteasome inhibition, GFP fluorescence; response scale: untreated = 0%, 10 µM MG-132 = 100% | Potency, µM (highest dose often 45.9 µM), without a hit: at the highest dose activation (GFP accumulation), hits mostly activators | 67,000 tested, under 10 active; active = well fitted activation curve with a large enough effect, not every such curve was filed as active; inconclusive = small, poorly fitted or top-dose-only effect, or another doubt; inactive = no such curve, though single readings can be large or run the other way
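U2OS Ub(G76V)-GFP reporter; O/N plating, 0.5% FBS; cpd 46 uM–2.9 nM, 4 h, 37 °C; GFP+ cell count, 488/515 nm; norm. to basal vs 10 uM MG-132; CRC fit.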
15-hLO-2 inh – 15-hLO-2 (ALOX15B) enzyme inhibition | AID 881 | 0.56% of 110,000 active | Potency, µM (top dose mostly 57.1 µM), without a hit: at the top dose activity change, negative = inhibition, actives largely listed as inhibitors | O15296 | purified 15hLO-2, xylenol orange hydroperoxide absorbance; note: % is set by controls: 0 for no effect and ±100 for the full control effect; nearly all actives have a fitted effect of over 60% in size
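Enzyme 50 nM, AA 45 uM, 25 mM Hepes pH 7.5 + 0.01% Triton X-100; cpd preinc 15 min RT, rxn 90 min RT; stop/detect with 200 uM XO + 300 uM Fe(II) in 50 mM H2SO4, 30 min; A573/A405.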
Caspase-1 inhib – blocks human caspase-1 allosterically or competitively; Caspase-1 enzyme, Ac-WEHD-AFC fluorogenic rate; Potency, µM (titrated, usually from 57.5 µM), without a hit: at the top dose activity change, negative = inhibition, usual class: inhibitors; 0.03% of 75,000 active;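 note: plate controls were vehicle for no effect and no substrate for full effect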
15-hLO inh – 15-hLO (ALOX15) enzyme inhibition; purified 15hLO-1, xylenol orange hydroperoxide absorbance; P16050; 1.4% of 74,000 active; Potency, µM (top dose mostly 57.1 µM), for inactives: at the highest dose activity change, negative = inhibition, usual class: inhibitors; AID 887; note: % is set by controls: 0 for no effect and ±100 for the full control effect; nearly all actives have a fitted effect of over 55% in size
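Readout: Fe(III)-xylenol orange absorbance, 573-to-405 nm ratio as reaction progress. Enzyme 40 nM purified human 15hLO-1, substrate 50 uM arachidonic acid, 6 min RT after 15 min compound preincubation; Hepes pH 7.5 buffer with Triton X-100.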
Casp7 inh – caspase-7 (human) inhibition, allosteric or competitive; 0.02% of 75,000 active; recombinant caspase-7, Ac-DEVD-AFC fluorescence rate; AID 889; Potency, µM (highest dose often 57.5 µM), without a hit: top-dose activity change, negative = inhibition, actives largely listed as inhibitors; P55210; active = well fitted inhibition curve with a large enough effect in the main read-out, with a control signal flat, not every such curve was filed as active; inconclusive = small, poorly fitted or top-dose-only effect, or a change in a side signal; note: % of control where 0% means no effect
USP2a inh – USP2a (human) protease inhibition. USP2a enzymatic assay, qHTS inhibition. 0.1% of 60,000 active. O75604. Potency, µM (doses to about 38.3 µM), inactives show top-dose activity change, negative = inhibition, usual class: inhibitors; note: nearly all actives have a fitted effect of over 60% in size
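Inhibition is measured in a cell-free coupled assay with 20 nM USP2 core, 20 nM Ub-PLA2 and 20 uM NBD C6-HPC, 2.5 h incubation. Activity normalized to NEM control.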
An asterisk follows results filed as active; ? = inconclusive; nt = not tested or not shown; ! = not active in a repeat; [ ] = another dose, or the depositor's remark. Unless noted, calls come from the whole dose curve; as a rule, active = well fitted curve in the direction sought with a large enough effect; inconclusive = small, poorly fitted or top-dose-only effect, or another doubt; inactive = no such curve, though single readings can be large; an effect the other way counts as inactive or inconclusive. Potency is the fitted concentration of half-maximal effect.

SMILES | UbGFP stabilizer | 15-hLO-2 inh | Caspase-1 inhib | 15-hLO inh | Casp7 inh | USP2a inh
CC(C)(C)c1nn(-c2ccccc2)c2[nH]c(=O)c(CNc3ccc4c(c3)OCCO4)cc12 | nt | -6% | nt | nt | nt | nt
Nc1c2c(nc3ccccc13)CCCC2 | -1% | 1%[0.0915 µM] | -6% | 13µM*! | 0% | -7%
Oc1cc(CN2COc3ccccc32)c(O)cc1CNC1CCCCC1 | 2%[9.17 µM] | 3.2µM* | -10%[11.5 µM] | ? | 0%[11.5 µM] | nt
COc1ccc(C(=O)Nc2ccc(N3CCCC3)cc2)cc1 | nt | 4% | nt | nt | nt | nt
COc1ccc(CCNC(=O)c2sc(=S)n(C)c2N)cc1 | 6% | -7% | ? | 0% | -23% | 5%
COc1cccc(-c2nccc(NCc3ccccc3OC)n2)c1 | -3% | -3% | -3% | 25µM* | -4% | 51%
CCOc1cc(/C=N/NC(=O)COc2ccc(C)cc2)ccc1OC(=O)c1cccs1 | nt | -16% | nt | nt | nt | nt
CCOc1ccccc1CNC(=O)c1cc2oc3ccccc3c2n1C | nt | 9% | nt | nt | nt | nt
O=c1c(-c2ccc(Cl)cc2)nc2cnc(N3CCNCC3)nc2n1-c1ccccc1 | -5% | 32% | nt | 5% | ? | 214%
C=C(C)CSC1=C(C#N)C(c2ccccc2Cl)CC(=O)N1 (configuration not stated) | -4% | -22% | 0% | 16µM* | 1% | nt
CC(C)(C)OC=O | nt | -5% | -3% | 2% | -1% | nt
CN(C)CC(CN(C)C)c1ccccn1 | 14%[9.17 µM] | 1%[11.4 µM] | -3%[11.5 µM] | 7%[11.4 µM] | -1%[11.5 µM] | nt
NC([N-]/N=C/c1ccccn1)=[S]=[Fe].O=S(=O)(O)O | 1%[9.17 µM] | -13%[11.4 µM] | -3%[11.5 µM] | -12%[11.4 µM] | -1%[11.5 µM] | nt
COc1ccccc1CNc1nc2ccccc2n1CCN1CCCCC1 | 0% | 68% | 0% | -3% | 0% | 4%
COc1cccc(-c2nccc(NCc3cccc(C)c3)n2)c1 | -5% | 32% | -4% | 2% | -5% | ?
CCN(CC)c1ccc2cc(-c3nc4ccccc4[nH]3)c(=O)oc2c1 | 0.5µM* | -5% | nt | -2%[11.4 µM] | ? | 70%[7.66 µM]
S=C(NCCc1ccccc1)Nc1ccc(Cl)cc1Cl | nt | 25µM* | nt | nt | nt | nt
N#CC1=C(N)SC(N)=C(C#N)C1c1cccc(Oc2ccccc2)c1 | -7% | ? | -5% | 5µM* | -6% | 22%
CN[C@]1(C)[C@@H]2CC[C@@H](C2)C1(C)C | 7% | -4% | 5% | 8% | -1% | -3%
Oc1ccc([C@@H]2CNCc3sccc32)cc1O | 5% | ? | -1% | ? | 0% | -3%
CN(C)CCOc1ccccc1-c1ccccc1 | nt | 1% | nt | nt | nt | nt
Oc1cc(O)cc(/C=C/c2ccc(O)c(O)c2)c1 | nt | 4.5µM* | nt | nt | nt | nt
COc1ccc(O)c(-c2c(-c3ccc(Cl)cc3)n[nH]c2C)c1 | nt | -15% | -1% | 25µM* | -4% | 13%
COc1ccc(C(=O)c2cn[nH]c2-c2cc(Cl)ccc2O)cc1 | -15% | -6% | -3% | 20µM* | -2% | 24%
CC(C)(C)CC(C)(C)c1cc(O)c(O)c(CN2CCCCC2)c1 | 2%[9.17 µM] | ? | 1%[11.5 µM] | 0.4µM* | -1%[11.5 µM] | nt
SMILES | UbGFP stabilizer | 15-hLO-2 inh | Caspase-1 inhib | 15-hLO inh | Casp7 inh | USP2a inh
CC[C@]1(O)C[C@H]2CN(CCc3c([nH]c4ccccc34)[C@](C(=O)OC)(c3cc4c(cc3OC)N(C=O)[C@H]3[C@@](O)(C(=O)OC)[C@H](OC(C)=O)[C@@]5(CC)C=CCN6CC[C@]43[C@H]65)C2)C1 | -3% | 51% | 3% | ? | 0% | 23%
Cc1onc(-c2ccccc2Cl)c1C(=O)OCC(=O)N1CCCc2ccccc21 | 1% | -2% | -4% | 20µM* | -4% | 16%
O=C(O)CCc1ccc(-c2ccccc2)n1Cc1ccco1 | -1% | -7% | -6% | -7% | -7% | 18%
C=CCn1c(N)c(C(=O)NCCC2=CCCCC2)sc1=S | 8% | ? | -7% | 25µM* | -4% | 1%
N#CC1=C(N)OC(c2ccccc2)=C(C#N)C1c1ccc2c(c1)OCO2 (configuration not stated) | 0% | -15% | -7% | 32µM* | -6% | 43%
CCCCc1ccc(/C=C2\C(=O)c3ccccc3C(O)=C2C(=O)OCC)cc1 | nt | 10µM* | nt | nt | nt | nt
O=c1cc(CNC2CCCCC2)c2ccccc2[nH]1 | -2% | -6% | -2% | ? | 0% | -4%
CCn1c(Cc2ccccc2)nnc1SCC(=O)Nc1nc2ccccc2s1 | 2% | -8% | 0% | 25µM* | -3% | 9%
COc1cccc(C(=O)NC(=S)Nc2ccc(N3CCCC3)cc2)c1 | nt | 13µM* | nt | nt | nt | nt
CCc1ccc(C2C(C#N)=C(N)SC(N)=C2C#N)cc1 | 19%[9.17 µM] | ? | -5% | 0.63µM* | -3% | -10%[7.66 µM]
CC(=O)N(c1ccc2oc(=O)sc2c1)S(=O)(=O)c1ccccc1 | -10% | -13% | 3% | 16µM* | 0% | 48%
NC(=O)NCCS[C@H]1CCCC[C@@H]1O | -1%[9.17 µM] | -1%[11.4 µM] | -2%[11.5 µM] | 4%[11.4 µM] | 3%[11.5 µM] | nt
O=C(Nc1ccccc1)c1nnsc1S(=O)c1ccc(Cl)cc1 (configuration not stated) | nt | 1.3µM* | nt | nt | nt | nt
N#CC1=C2SCN(Cc3ccccc3)CN2C(=O)CC1c1cccs1 (configuration not stated) | 9% | ? | ? | ? | ? | nt
OC[C@H](CCc1c[nH]c2ccccc12)c1c[nH]c2ccccc12 | -4%[9.17 µM] | 7%[11.4 µM] | 1%[11.5 µM] | 3.2µM* | 2%[11.5 µM] | nt
CCc1ccc(O)c(N=Cc2ccccc2O)c1 | -7% | 16µM* | -3% | ? | -2% | 31%
O=C(c1ccccc1)N1CCN(c2ccc(NCc3ccc4c(c3)OCO4)cc2)CC1 | -6% | 20µM* | 0% | 25µM* | -3% | nt
Cc1cc(C)nc(SCc2nc3nc(C)cc(C)n3c2Br)n1 | nt | 4% | nt | nt | nt | nt
N[C@@H](Cc1nn[nH]n1)C(=O)O | -4%[9.17 µM] | -4%[11.4 µM] | -3%[11.5 µM] | 8%[11.4 µM] | -1%[11.5 µM] | nt
